Among all 48,000 compounds or so, about 13,000 (27%) showed an effect of 50% or more. The list shows a part of the results.
tested on: Wolbachia pipientis; assay: Anti-Wolbachia Cell-Based Screen; format: functional; design: scale not given: in the data most compounds retested in dose-response had high values; conditions: 5 µM

Row | Structure (SMILES) | Percent Effect [%]
1 | CCN(CC)C1CCN(C(=O)NCc2c(C)noc2C)CC1 | -4.062
2 | Cc1nc(C)n(CC2CCCN(CCNC(=O)OC(C)(C)C)C2)n1 (stereo not given) | -2.681
3 | c1cncc(-c2nc(C3CC3)ncc2-c2ccnc(N3CCCC3)n2)c1 | 90.28
4 | Cc1nccc([C@@H]2C[C@@H]3CCN(S(C)(=O)=O)C[C@H]3O2)n1 | -4.62
5 | CC(=O)N1CC(=O)N(c2cnn(C)c2)CC12CCN(Cc1ccco1)C2 (stereo not given) | 98.22
6 | CC(C)Nc1cccc(CNC(=O)N2CCC[C@@H]2CO)c1 | -12.14
7 | OCc1cccc(CNCc2cccc3c2OCCO3)c1 | 91.71
8 | O=C(O)C(F)(F)F.O=C(O)C(F)(F)F.c1csc(CN2CCC3(CC2)CCN(CC2CCOCC2)C3)n1 | -8.285
9 | Cc1nc(N2CCN(C(=O)c3ccccc3)CC2)c2c(n1)c(C)nn2C | 38.43
10 | CN(Cc1ncnn1C)C(=O)c1ccccc1NCc1ccccc1 | -8.23
11 | Cc1cc(F)ccc1CN1CCCC2(C1)OCCO2 | -1.552
12 | CN1CCC(CNC(=O)Cc2ccc(N(C)C)cc2)CC1 | -0.2873
13 | Cc1cc(C(=O)N2CCCN(Cc3nccn3C)CC2)no1 | 89.63
14 | CCCSCC(=O)Nc1ncn(CC(=O)N2CCCCCC2)n1 | -27.1
15 | COCCn1ccc(=O)c(OCC(=O)Nc2cccc(C(C)=O)c2)c1C | 6.255
16 | CN(C)c1ccc(CCCNC(=O)NCC(O)c2ccsc2)cc1 (stereo not given) | 3.16
17 | N#Cc1c[nH]c(C(=O)N(Cc2ccc(O)cc2)CC2CC2)c1 | -16.08
18 | Cc1ccc(N2CCCC(NCc3cnc(C)s3)C2)nn1 (stereo not given) | 95.67
19 | Cn1cc(N2CCC(NC(=O)c3ccccc3F)C2=O)cn1 (stereo not given) | 1.627
20 | COC[C@@]12CC[C@@H](N3CCOCC3)C[C@H]1CCN(c1ncccn1)C2 | -5.007
21 | CCc1nc2ccccc2c(=O)n1CC1(O)CCN(C(=O)C(C)C)CC1 | 101.9
22 | c1ccc(-c2nc(CNC3CCCN(c4cccnn4)C3)no2)cc1 (stereo not given) | -14.96
23 | CO[C@H]1CNC[C@@H]1NC(=O)c1cc(C)nc2c(C)c(C)ccc12 | -8.867

Row | Structure (SMILES) | Percent Effect [%]
24 | CNC(=O)[C@@H]1CCO[C@@H]2CCN(C3CCOCC3)C[C@@H]21.O=C(O)C(F)(F)F | -5.14
25 | COC(=O)CCN(CC1CCOC1)C1CC1 (stereo not given) | -6.747
26 | Cc1cnc(CC2COCCN(C(=O)c3cncs3)C2)cn1 (stereo not given) | 133.5
27 | Cc1cnc(N2CCCC3(CCOCC3)C2)nc1 | 109.2
28 | COc1ccc2c(c1)OCC(Cc1ccnc(N)n1)C2 (stereo not given) | -14.38
29 | C[C@@H]1CN(CC(C)(C)N2CCOCC2)CC[C@@]1(O)C1CCOCC1 | 4.466
30 | Cc1cc(C(=O)N2CCc3[nH]cnc3C2C(=O)O)c(-c2ccccc2)o1 (stereo not given) | -20.72
31 | O=C(NCCOc1ncc(Cl)cc1Cl)NCc1ccncc1 | -21.42
32 | CCN(CC)CCNC(=O)c1nn(CC)cc1Cl | 13.81
33 | CC(NC(=O)NCc1ccccn1)c1ccc2c(c1)CCC(=O)N2 (stereo not given) | 101
34 | CC[C@@H](CO)Nc1nccc(-c2cnc3sc(C)cn3c2=O)n1 | 82.9
35 | CCc1cc(NC(C)(C)C)nc(N2CCOCC2)n1 | -8.862
36 | CCNC(=O)N1CCC2(CC1)CCn1c(C3CC3)cnc12 | 0.3432
37 | O=C(C[C@@H]1COC[C@H]2CN(CC3CC3)C[C@@H]12)N1CCCCO1.O=C(O)C(F)(F)F | -10.75
38 | CCN(CC)CC[C@H]1CN(C(=O)NC2CCCCC2)CC[C@H]1CC(=O)O | -0.6664
39 | c1cnc(N2CCC(c3n[nH]c4ncccc34)C2)nc1 (stereo not given) | 117.8
40 | Cc1cc(C(=O)N2C[C@@H]3COC[C@]3(c3nnc(C)o3)C2)on1 | 27.9
41 | Brc1ccc(C2(CNCc3cc[nH]c3)CCOCC2)cc1 | 10.2
42 | Cc1nccn1-c1ccc(C(C)NCCc2ccccn2)cc1 (stereo not given) | 8.244
43 | CCC(=O)N1C[C@@H](C(=O)NC)[C@H](c2ccnc(N3CCCC3)n2)C1.Cl | 103.8
44 | COc1cc(F)ccc1N(C)Cc1cccnc1 | -2.533
45 | Cc1cccc(CN2CCN(C(=O)c3ccc(C)[nH]c3=O)CC2)c1 | -0.706
